The results in this text go back to the supplement of paper PMC10849652.

The full data set covers some 8,800 targets. This sample favours those with a hit. About 0.5% of all pairs of compound and target were hits. Unmarked numbers belong to inactive results.

Sequence of UniProt P48634 (P48634 whole entry, looked up): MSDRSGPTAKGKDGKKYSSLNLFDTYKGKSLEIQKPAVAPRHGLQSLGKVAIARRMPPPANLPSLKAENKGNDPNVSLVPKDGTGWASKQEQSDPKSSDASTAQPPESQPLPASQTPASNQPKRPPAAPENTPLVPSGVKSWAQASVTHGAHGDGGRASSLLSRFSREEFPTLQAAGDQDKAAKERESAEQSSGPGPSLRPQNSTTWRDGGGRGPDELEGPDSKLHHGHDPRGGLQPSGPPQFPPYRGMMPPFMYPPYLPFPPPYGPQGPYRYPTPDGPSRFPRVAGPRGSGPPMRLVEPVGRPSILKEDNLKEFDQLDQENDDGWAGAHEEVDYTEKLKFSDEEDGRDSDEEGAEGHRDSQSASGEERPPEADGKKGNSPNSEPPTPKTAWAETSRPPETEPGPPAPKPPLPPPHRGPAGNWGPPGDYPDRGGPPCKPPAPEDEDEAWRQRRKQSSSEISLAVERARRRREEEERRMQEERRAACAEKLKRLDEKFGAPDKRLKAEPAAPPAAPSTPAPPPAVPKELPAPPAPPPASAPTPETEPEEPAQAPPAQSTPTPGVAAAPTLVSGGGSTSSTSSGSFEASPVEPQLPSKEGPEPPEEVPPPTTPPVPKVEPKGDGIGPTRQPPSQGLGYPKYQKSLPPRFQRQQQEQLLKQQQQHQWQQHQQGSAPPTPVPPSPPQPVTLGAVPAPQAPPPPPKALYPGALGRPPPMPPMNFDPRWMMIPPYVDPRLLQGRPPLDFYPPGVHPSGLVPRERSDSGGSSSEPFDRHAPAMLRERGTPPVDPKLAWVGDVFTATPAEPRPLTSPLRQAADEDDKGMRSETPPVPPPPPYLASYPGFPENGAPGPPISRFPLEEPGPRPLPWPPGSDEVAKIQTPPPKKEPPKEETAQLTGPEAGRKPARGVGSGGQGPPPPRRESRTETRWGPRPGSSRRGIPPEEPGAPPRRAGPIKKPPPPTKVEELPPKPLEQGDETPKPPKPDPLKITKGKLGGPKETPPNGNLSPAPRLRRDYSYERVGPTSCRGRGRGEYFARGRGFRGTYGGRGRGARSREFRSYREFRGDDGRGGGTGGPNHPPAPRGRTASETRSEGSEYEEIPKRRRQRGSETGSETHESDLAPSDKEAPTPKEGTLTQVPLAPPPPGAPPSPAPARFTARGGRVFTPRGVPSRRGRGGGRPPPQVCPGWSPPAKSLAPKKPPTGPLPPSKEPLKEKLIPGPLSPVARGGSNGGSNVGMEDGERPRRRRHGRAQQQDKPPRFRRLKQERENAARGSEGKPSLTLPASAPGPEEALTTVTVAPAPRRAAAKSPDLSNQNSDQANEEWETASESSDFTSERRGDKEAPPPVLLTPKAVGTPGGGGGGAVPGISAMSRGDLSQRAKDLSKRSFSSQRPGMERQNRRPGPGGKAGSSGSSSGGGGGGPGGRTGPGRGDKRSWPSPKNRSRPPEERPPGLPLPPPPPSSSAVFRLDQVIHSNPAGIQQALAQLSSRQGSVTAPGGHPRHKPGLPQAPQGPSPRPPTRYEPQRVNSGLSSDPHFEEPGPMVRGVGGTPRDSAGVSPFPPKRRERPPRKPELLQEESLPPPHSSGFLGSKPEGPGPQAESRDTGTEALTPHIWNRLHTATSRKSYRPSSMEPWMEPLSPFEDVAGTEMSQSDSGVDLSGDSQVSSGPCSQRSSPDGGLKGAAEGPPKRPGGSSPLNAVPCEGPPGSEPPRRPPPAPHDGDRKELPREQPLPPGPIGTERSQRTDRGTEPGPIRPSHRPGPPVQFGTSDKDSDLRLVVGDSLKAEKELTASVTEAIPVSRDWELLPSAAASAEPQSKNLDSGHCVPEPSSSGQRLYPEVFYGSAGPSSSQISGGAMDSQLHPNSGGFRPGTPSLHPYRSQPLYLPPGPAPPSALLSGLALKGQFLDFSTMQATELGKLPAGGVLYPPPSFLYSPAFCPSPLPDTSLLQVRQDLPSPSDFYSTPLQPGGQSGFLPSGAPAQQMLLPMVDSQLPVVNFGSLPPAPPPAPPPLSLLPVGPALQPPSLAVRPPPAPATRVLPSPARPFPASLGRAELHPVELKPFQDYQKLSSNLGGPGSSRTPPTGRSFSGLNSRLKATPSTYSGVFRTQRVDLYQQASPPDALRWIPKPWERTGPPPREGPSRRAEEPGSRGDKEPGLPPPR
Sequence of UniProt Q9UBV8 (Q9UBV8 whole entry, looked up): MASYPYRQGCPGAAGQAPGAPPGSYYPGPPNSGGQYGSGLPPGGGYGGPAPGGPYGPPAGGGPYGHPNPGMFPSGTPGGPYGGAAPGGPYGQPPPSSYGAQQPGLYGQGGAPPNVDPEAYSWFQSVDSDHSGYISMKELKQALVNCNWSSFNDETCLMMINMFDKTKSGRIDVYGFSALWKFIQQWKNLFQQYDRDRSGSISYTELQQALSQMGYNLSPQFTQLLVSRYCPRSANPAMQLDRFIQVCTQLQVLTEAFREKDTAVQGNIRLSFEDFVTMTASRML
Sequence of UniProt Q16877 (Q16877 whole entry, looked up): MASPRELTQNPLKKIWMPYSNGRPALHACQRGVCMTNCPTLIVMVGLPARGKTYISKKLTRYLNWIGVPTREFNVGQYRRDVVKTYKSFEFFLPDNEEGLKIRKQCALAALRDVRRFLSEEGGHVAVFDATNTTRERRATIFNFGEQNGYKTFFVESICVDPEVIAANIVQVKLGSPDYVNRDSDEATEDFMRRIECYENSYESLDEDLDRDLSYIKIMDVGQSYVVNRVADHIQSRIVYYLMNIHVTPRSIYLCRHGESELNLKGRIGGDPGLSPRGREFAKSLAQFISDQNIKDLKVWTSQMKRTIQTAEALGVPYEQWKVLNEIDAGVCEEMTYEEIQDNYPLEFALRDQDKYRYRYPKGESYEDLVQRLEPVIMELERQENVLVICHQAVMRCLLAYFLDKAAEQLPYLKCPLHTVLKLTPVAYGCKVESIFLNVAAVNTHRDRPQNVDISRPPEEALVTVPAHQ
Sequence of UniProt P14314 (P14314 whole entry, looked up): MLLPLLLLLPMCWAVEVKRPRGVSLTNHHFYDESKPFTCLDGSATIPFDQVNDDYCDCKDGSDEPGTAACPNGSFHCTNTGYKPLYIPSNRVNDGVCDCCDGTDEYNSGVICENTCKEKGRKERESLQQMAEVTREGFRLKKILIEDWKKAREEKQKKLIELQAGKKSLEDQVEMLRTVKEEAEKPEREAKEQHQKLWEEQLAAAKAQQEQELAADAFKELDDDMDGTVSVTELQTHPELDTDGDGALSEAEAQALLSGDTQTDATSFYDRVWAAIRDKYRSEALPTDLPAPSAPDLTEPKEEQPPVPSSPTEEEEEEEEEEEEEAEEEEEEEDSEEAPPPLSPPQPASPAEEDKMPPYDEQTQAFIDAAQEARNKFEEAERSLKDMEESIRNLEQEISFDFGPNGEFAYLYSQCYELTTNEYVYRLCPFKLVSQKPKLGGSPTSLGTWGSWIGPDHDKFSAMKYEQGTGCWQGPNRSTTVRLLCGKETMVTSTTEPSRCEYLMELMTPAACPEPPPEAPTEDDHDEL
Sequence of UniProt Q9BZL6 (Q9BZL6 whole entry, looked up): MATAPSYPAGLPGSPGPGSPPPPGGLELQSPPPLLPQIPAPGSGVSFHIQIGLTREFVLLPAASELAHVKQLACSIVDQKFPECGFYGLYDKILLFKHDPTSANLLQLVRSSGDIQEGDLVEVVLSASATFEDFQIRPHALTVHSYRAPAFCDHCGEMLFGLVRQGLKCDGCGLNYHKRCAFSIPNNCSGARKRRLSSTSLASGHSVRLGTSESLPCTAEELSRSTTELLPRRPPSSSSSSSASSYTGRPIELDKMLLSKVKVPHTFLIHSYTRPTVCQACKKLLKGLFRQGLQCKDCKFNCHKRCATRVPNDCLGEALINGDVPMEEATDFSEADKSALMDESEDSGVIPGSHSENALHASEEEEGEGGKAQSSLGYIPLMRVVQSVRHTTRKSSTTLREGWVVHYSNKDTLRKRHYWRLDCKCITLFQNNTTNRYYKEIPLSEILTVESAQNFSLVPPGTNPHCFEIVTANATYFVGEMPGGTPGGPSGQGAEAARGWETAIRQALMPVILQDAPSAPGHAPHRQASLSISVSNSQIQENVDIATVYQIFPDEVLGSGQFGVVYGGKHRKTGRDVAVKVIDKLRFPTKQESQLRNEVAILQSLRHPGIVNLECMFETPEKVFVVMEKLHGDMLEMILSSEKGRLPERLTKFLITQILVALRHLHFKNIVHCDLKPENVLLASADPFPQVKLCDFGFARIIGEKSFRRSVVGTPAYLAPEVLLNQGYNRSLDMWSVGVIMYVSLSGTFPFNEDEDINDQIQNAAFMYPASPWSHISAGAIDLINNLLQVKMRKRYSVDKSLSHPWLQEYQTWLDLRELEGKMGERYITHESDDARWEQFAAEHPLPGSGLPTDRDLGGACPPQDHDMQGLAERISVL
Sequence of UniProt Q9Y244 (Q9Y244 whole entry, looked up): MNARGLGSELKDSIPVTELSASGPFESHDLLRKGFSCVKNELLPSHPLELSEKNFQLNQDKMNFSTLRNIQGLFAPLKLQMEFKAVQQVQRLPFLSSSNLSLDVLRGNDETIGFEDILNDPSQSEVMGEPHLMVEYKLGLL
Sequence of UniProt Q8TAE6 (Q8TAE6 whole entry, looked up): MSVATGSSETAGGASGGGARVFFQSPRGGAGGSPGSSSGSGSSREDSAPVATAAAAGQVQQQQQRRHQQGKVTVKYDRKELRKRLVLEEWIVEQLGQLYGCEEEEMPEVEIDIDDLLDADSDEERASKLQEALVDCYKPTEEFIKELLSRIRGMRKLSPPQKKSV
Sequence of UniProt Q9UNP9 (Q9UNP9 whole entry, looked up): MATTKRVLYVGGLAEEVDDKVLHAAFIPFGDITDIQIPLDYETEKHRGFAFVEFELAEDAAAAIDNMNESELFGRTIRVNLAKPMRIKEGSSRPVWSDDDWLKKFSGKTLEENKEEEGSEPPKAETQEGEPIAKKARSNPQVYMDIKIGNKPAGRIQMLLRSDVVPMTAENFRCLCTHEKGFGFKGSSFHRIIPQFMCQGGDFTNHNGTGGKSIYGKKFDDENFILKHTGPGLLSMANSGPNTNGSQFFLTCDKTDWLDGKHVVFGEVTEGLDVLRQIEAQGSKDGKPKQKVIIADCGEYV

Compound in one assay: CCn1c(C(=O)N(C2CC2)C2CC2)cc2c3c(ncn3C)c(Nc3cc(C)n(C)n3)nc21
Nature of the assay: log2 fold change, soluble protein after heating vs DMSO (PISA); higher = thermal stabilisation; K562 lysate, 10 uM; active = over 0.2 and 3.5 SD of the protein, either way, in both replicates (recomputed). The essentials: (§1)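 Thermal stability, expressed as log-two fold change relative to solvent controls, is given from duplicates. Crude K562 extract in PBS pH 7.4 with 1 mM MgCl2, at 1 mg/mL protein, was treated with 10 μM compound for 30 min and heated in aliquots for 3 min across 48°C-58°C. After pooling, adjustment to 0.5% NP-40 at 4°C and centrifugation at 21,000xg for 90 min, supernatant protein was measured by TMTpro 16plex LC-MS/MS with channel sums equalised.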
For PCIF1 (UniProt Q9H4Z3), the log2 fold change was 0.029.
For the target PEF1 (UniProt Q9UBV8), the log2 fold change is -0.001.
On the same count and under the same terms, to PMPCA (UniProt Q10713) belongs -0.025; to PPP4R2 (UniProt Q9NY27), -0.042; to PLXNB2 (UniProt O15031), -0.003.
The same measure, in the same setting: to PIK3R1 (UniProt P27986) belongs 0.023.
Turning to PTGR2 (UniProt Q8N8N7), the log2 fold change is 0.069.
On the same count and under the same terms, as for PFKFB4 (UniProt Q16877), the figure is -0.011.
Still for that read-out and setting: to PFAS (UniProt O15067) belongs 0; to PRKAR2B (UniProt P31323), -0.032.
Same read-out and setting: as for PGRMC1 (UniProt O00264), the figure is 0.021.
As for PPP3CA isoform 2 (UniProt Q08209), the log2 fold change is 0.032.
Same read-out and setting: as for PUM1 isoform 3 (UniProt Q14671), the figure is 0.03; as for PPP1R14C (UniProt Q8TAE6), 0.072; as for PRKCB isoform 2 (UniProt P05771), 0.002.
On the same count and under the same terms, as for PIP4K2A (UniProt P48426), the figure is 0.073; as for POLR2B (UniProt P30876), 0.01; as for PPP2R3C (UniProt Q969Q6), 0.071.
Regarding PFKFB3 isoform 4 (UniProt Q16875), the log2 fold change is 0.037.
Same read-out and setting: to PCF11 (UniProt O94913) belongs -0.045; to PRPF38A (UniProt Q8NAV1), -0.055; to POMP (UniProt Q9Y244), -0.028.
Still for that read-out and setting: as for PRKD2 isoform 3 (UniProt Q9BZL6), the figure is 0.097; as for PPIE (UniProt Q9UNP9), -0.003.
For POLR2F (UniProt P61218), the log2 fold change is 0.078.
Still for that read-out and setting: as for PWP1 (UniProt Q13610), the figure is -0.023; as for PLEKHA5 isoform 6 (UniProt Q9HAU0), 0.026.
On the same count and under the same terms, as for PHKB isoform 3 (UniProt Q93100), the figure is 0.009.
On to PRKCSH (UniProt P14314), for which the log2 fold change was 0.025.
Consider PIK3R2 (UniProt O00459), for which the log2 fold change was 0.071.
Same read-out and setting: to PITRM1 isoform 2 (UniProt Q5JRX3) belongs -0.008; to PIKFYVE (UniProt Q9Y2I7), 0.04; to PPIL3 (UniProt Q9H2H8), 0.027.
Regarding PTPN1 (UniProt P18031), the log2 fold change is 0.033.
Same read-out and setting: to PPME1 isoform 4 (UniProt Q9Y570) belongs 0.028.
Same read-out and setting: to PPM1H (UniProt Q9ULR3) belongs 0; to PRPF6 (UniProt O94906), 0.019.
On the same count and under the same terms, as for PRRC2A (UniProt P48634), the figure is 0.013.
As to PHKA1 (UniProt P46020), the log2 fold change was 0.074.

Compound in another assay: CCn1cc(-c2ccnc3[nH]c(-c4cccc(CN(C)C)c4)cc23)c(-c2ccc(NC(=O)N(C)C)cc2)n1
The assay is described as above. The essentials:
as §1
PCIF1 (UniProt Q9H4Z3): the log2 fold change is -0.223.
With PEF1 (UniProt Q9UBV8), the log2 fold change is -0.116.
Still for that read-out and setting: to PMPCA (UniProt Q10713) belongs -0.017; to PPP4R2 (UniProt Q9NY27), 0.21.
On the same count and under the same terms, to PLXNB2 (UniProt O15031) belongs -0.043; to PIK3R1 (UniProt P27986), -0.037.
Same read-out and setting: to PTGR2 (UniProt Q8N8N7) belongs 0.012.
Turning to PFKFB4 (UniProt Q16877), the log2 fold change was 0.014.
On to PFAS (UniProt O15067), for which the log2 fold change is -0.023.
The same measure, in the same setting: as for PRKAR2B (UniProt P31323), the figure is 0.051; as for PGRMC1 (UniProt O00264), -0.045; as for PPP3CA isoform 2 (UniProt Q08209), 0.115.
Still for that read-out and setting: as for PUM1 isoform 3 (UniProt Q14671), the figure is 0.045; as for PPP1R14C (UniProt Q8TAE6), -0.217.
Same read-out and setting: as for PRKCB isoform 2 (UniProt P05771), the figure is 0.073; as for PIP4K2A (UniProt P48426), -0.035; as for POLR2B (UniProt P30876), -0.029.
As for PPP2R3C (UniProt Q969Q6), the log2 fold change is -0.392 (active).
Same read-out and setting: as for PFKFB3 isoform 4 (UniProt Q16875), the figure is 0.003; as for PCF11 (UniProt O94913), 0.081.
Still for that read-out and setting: to PRPF38A (UniProt Q8NAV1) belongs -0.465 (active); to POMP (UniProt Q9Y244), 0.065.
On the same count and under the same terms, to PRKD2 isoform 3 (UniProt Q9BZL6) belongs 0.038; to PPIE (UniProt Q9UNP9), -0.25 (active); to POLR2F (UniProt P61218), 1.25 (active).
Regarding PWP1 (UniProt Q13610), the log2 fold change is 0.62 (active).
Same read-out and setting: as for PLEKHA5 isoform 6 (UniProt Q9HAU0), the figure is -0.117.
On the same count and under the same terms, as for PHKB isoform 3 (UniProt Q93100), the figure is -0.146; as for PRKCSH (UniProt P14314), 0.007.
The same measure, in the same setting: to PIK3R2 (UniProt O00459) belongs -0.018.
As for PITRM1 isoform 2 (UniProt Q5JRX3), the log2 fold change was 0.07.
For the target PIKFYVE (UniProt Q9Y2I7), the log2 fold change is -0.056.
The same measure, in the same setting: to PPIL3 (UniProt Q9H2H8) belongs 0.067.
The same measure, in the same setting: to PTPN1 (UniProt P18031) belongs -0.061.
For PPME1 isoform 4 (UniProt Q9Y570), the log2 fold change was -0.015.
As to PPM1H (UniProt Q9ULR3), the log2 fold change was -0.079.
The same measure, in the same setting: to PRPF6 (UniProt O94906) belongs 0.034.
On to PRRC2A (UniProt P48634), for which the log2 fold change is 0.05.
The same measure, in the same setting: as for PHKA1 (UniProt P46020), the figure is -0.067.
